# Laboratory results as given in PubChem BioAssay (NCI).
# About 83,000 compounds went through this panel and 20% of them were active in at least one assay; those are over-represented in the sample as a whole.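 A percent growth of 40 corresponds to 60% growth inhibition; 0 means no net growth; -100 means all cells died. Active threshold: below 10.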 A number with no mark means an inactive call. Active and inactive are the calls of the source.
# Key:
# Test in all cases: NCI-60 one-dose screen, 48 h (100 = growth as untreated, 0 = no growth, -100 = all killed)
# Details in all cases: 10 µM unless noted
# HCT-15 colon = tested on: HCT-15 colon
# HT29 colon = tested on: HT29 colon
# SNB-75 CNS = tested on: SNB-75 CNS
# SNB-19 CNS = tested on: SNB-19 CNS
# U251 CNS = tested on: U251 CNS
# PC-3 prostate = tested on: PC-3 prostate
# SK-MEL-5 melanoma = tested on: SK-MEL-5 melanoma
# UACC-62 melanoma = tested on: UACC-62 melanoma
# LOX IMVI melanoma = tested on: LOX IMVI melanoma
# SK-MEL-28 melanoma = tested on: SK-MEL-28 melanoma
Compound,growth (HCT-15 colon),growth (HT29 colon),growth (SNB-75 CNS),growth (SNB-19 CNS),growth (U251 CNS),growth (PC-3 prostate),growth (SK-MEL-5 melanoma),growth (UACC-62 melanoma),growth (LOX IMVI melanoma),growth (SK-MEL-28 melanoma)
COc1ccc(/C=C\c2cc(OC)c(OC)c(OC)c2)c(NS(=O)(=O)c2ccc(C)cc2)c1O,15.1%,17.4%,41.6%,48.1%,20.7%,36.3%,-42.3% (active),53%,18.3%,61.7%
O=C1NC(=O)C(=Cc2cccn2CCCCCn2c3ccccc3c(=O)c3ccccc32)C(=O)N1,92.8%,103%,101%,101%,96.8%,91%,98.6%,90.7%,95.3%,111%
ClCCN(CCCl)c1nc(Cl)c(C2CC(c3ccccc3)=NN2c2cc(Cl)cc(Cl)c2)s1 (configuration not stated),104%,101%,96.4%,98.7%,99.4%,93.7%,102%,92.9%,99.2%,106%
COc1cc(/C=C\c2cc(OC)c(OC)c(OC)c2)cc(N/C=C\C(=O)c2cc(OC)c(OC)c(OC)c2)c1OC,19.6%,3.93% (active),-6.67% (active),43.4%,31%,21.1%,5.18% (active),16.8%,28.6%,
O=c1[nH]c2ccc([N+](=O)[O-])cc2c(=O)o1,99%,113%,113%,102%,106%,92.8%,95.3%,100%,99.9%,105%
O=C(Nc1ccncc1F)c1cn(CC2CC2)c2ccccc12,97.3%,102%,103%,97.2%,98.4%,97.6%,97.3%,95.3%,97%,
COc1ccc(/C(C)=C(\c2ccc(OCCN3CCOCC3)cc2)c2ccc(OC(=O)Cc3ccccc3)cc2)cc1,98.5%,92.4%,121%,111%,102%,94.5%,106%,106%,103%,108%
C=CCc1cc2c(cc1OCC)OCO2,96.5%,87.7%,106%,99.7%,107%,80.8%,103%,108%,94.2%,102%
O=C1N[C@@H]2[C@@H](O)[C@@H](O)[C@H](O)C[C@H]2c2cc3c(c(O)c21)OCO3,1.81% (active),-14.9% (active),-25.3% (active),-8.68% (active),-10.5% (active),-8.66% (active),-72.7% (active),-48.3% (active),-48.8% (active),
CN(C)C1C(=O)C(C(N)=O)=C(O)C2(O)C(=O)C3=C(O)c4c(O)cccc4C(C)(O)C3CC12.[Cl][Sb]([Cl])[Cl] (configuration not stated),26.7%,38.5%,40.5%,36.6%,10.8%,15.9%,15.6%,26.4%,25.8%,47%
Cc1ccccc1NC(=NCCCN1CC1)Nc1ccccc1C,96%,75.5%,100%,96.8%,91.5%,74.4%,98%,105%,75.3%,111%
C#C[C@]1(OC(=O)CCCCCC)CC[C@H]2[C@@H]3CCC4=CC(=O)CC[C@@H]4[C@H]3CC[C@@]21C,39.9%,9.11% (active),81.5%,53.7%,50.9%,32.7%,20.5%,25.6%,8.13% (active),43.3%
Oc1c(O)c(Cl)c(Cl)c(Cl)c1Cl,26.3%,62.7%,36.7%,29.7%,38.9%,34.5%,22.5%,3.58% (active),24.4%,51.4%
CCC(=O)Nc1ccc(Cl)c(Cl)c1,101%,91.3%,102%,107%,95.7%,88.9%,101%,96.6%,98.3%,102%
C[C@]12CC[C@H]3[C@@H](CC4SC(N)=NC45C/C(=N/NC(N)=O)CC[C@]35C)[C@@H]1CCC2=O (some centres not stated),-47.8% (active),13.2%,99%,-9.98% (active),-69.9% (active),57.3%,20.6%,38.9%,-67.6% (active),13%
O=C(CCCCCCC(=O)Nc1ccc(N(CCCl)CCCl)cc1)NO,72%,30.5%,6.28% (active),45%,17.9%,54.6%,-56.6% (active),14.5%,-19.9% (active),35.3%
C[C@]12CC[C@H]3[C@@H](CC[C@]4(O)C[C@@H](O[C@@H]5O[C@H](CO)[C@@H](O[C@@H]6OC[C@@H](O)[C@H](O)[C@H]6O)[C@H](O)[C@H]5O)CC[C@]34C=O)[C@@]1(O)CC[C@@H]2C1=CC(=O)OC1,-9.5% (active),3.12% (active),28%,26%,4.09% (active),4.54% (active),-14.1% (active),1.05% (active),-37.3% (active),41.6%
COC(=O)[C@H](C[C@H](Cc1ccccc1)NC(=O)c1csc([C@@H](C[C@H](C(C)C)N(C)C(=O)[C@@H](NC(=O)[C@H]2CCCCN2C)C(C)C)OC(C)=O)n1)NC(=O)OCc1ccccc1,13.6% [8.5 µM],-2.9% [8.5 µM] (active),22.7% [8.5 µM],16.3% [8.5 µM],14.6% [8.5 µM],32.4% [8.5 µM],-13.3% [8.5 µM] (active),23.8% [8.5 µM],13.8% [8.5 µM],-69.7% [8.5 µM] (active)
CC(=O)OC1CCC2(C)C(CCC3C2CC(=O)C2(C)C3CC(Sc3ccc(N(CCCl)CCCl)cc3)C2C(C)=O)C1 (configuration not stated),50.5%,11.9%,111%,82.7%,68.1%,85.5%,93%,67.9%,55.1%,99.8%
COc1cc2ncnc(Nc3ccc(F)c(Cl)c3)c2cc1OCC(=O)N1CCN(C)CC1,93.4%,90.6%,92.2%,79.6%,101%,86%,97.5%,98.1%,91.5%,102%
COC(=O)[C@@H](C)C[C@H](Cc1ccccc1)NC(=O)c1csc([C@@H](C[C@H](C(C)C)N(C)C(=O)[C@@H](NC(=O)[C@H]2CCCCN2C)C(C(F)(F)F)C(F)(F)F)OC(C)=O)n1,22.3%,14.4%,14.9%,23.2%,3.74% (active),27.2%,-18.5% (active),26.4%,13.5%,71.5%
COc1cc2c(c(OC)c1OC)-c1ccc([O-])c(=O)cc1[C@@H](NC(C)=O)CC2.COc1cc2c(c(OC)c1OC)-c1ccc([O-])c(=O)cc1[C@@H](NC(C)=O)CC2.[Cu+2],15.8%,9.61% (active),50.1%,25.2%,22.3%,35.1%,19.2%,23.5%,36.3%,48.5%
CCCCOc1ccc(C(N)Cc2ccccc2)cc1 (configuration not stated),84.9%,75.4%,71.2%,97%,88.1%,79.5%,92.8%,105%,80%,105%
O=C(c1ccccc1O)c1[nH]c(Cl)c(Cl)c1-n1c(C(=O)c2ccccc2O)cc(Cl)c1Cl,9.94% (active),4.28% (active),-1.42% (active),9.34% (active),-11.8% (active),-13.4% (active),-77.9% (active),-22% (active),10.5%,14.2%
CCOP1(=O)CC(C)=C(Cl)C(P(=O)(OCC)OCC)C1 (configuration not stated),101%,96.2%,78.7%,89.9%,101%,92.6%,101%,92.3%,92.6%,87.3%
CC1=C([Te]c2ccc(O)cc2)C(=O)c2ccccc2C1=O,13.6%,1.03% (active),-3.63% (active),12.3%,10%,5.85% (active),-94.6% (active),5.4% (active),5.05% (active),-12.4% (active)
